A number with no mark means an inactive call.
Test system: Vero E6 infected with SARS-CoV-2
Assay: inhibition of SARS-CoV-2 cytopathic effect; higher = more antiviral protection, active = above 15
Conditions: 48 h

Row | Structure (SMILES) | inhibition of SARS-CoV-2 cytopathic effect (1 nM) | inhibition of SARS-CoV-2 cytopathic effect (8.33 nM) | inhibition of SARS-CoV-2 cytopathic effect (100 nM) | inhibition of SARS-CoV-2 cytopathic effect (833.33 nM) | inhibition of SARS-CoV-2 cytopathic effect (10000 nM)
1 | O=C1NC(=O)C(c2cnc3ccccn23)=C1c1cn2c3c(cc(F)cc13)CN(C(=O)N1CCCCC1)CC2 | 0.79% | 7.15% | 14.4% | 16% (active) | 14.8%
2 | O=C(NO)c1ccc(O)c(O)c1 [didox] | 1.58% | 0.68% | 1.83% | -2.16% | -2.13%
3 | C[C@H]1O[C@@H](n2cc(F)c(=O)[nH]c2=O)[C@H](O)[C@@H]1O [doxifluridine] | -2.13% | -1.63% | 1.63% | -0.27% | -0.71%
4 | CC1(C)S[C@@H]2[C@H](NC(=O)[C@H](N)c3ccc(O)cc3)C(=O)N2[C@H]1C(=O)O [amoxicillin] | -2.41% | -1% | -0.76% | -0.16% | -2.88%
5 | CCOC(=O)[C@H](Cc1ccccc1)NC(=O)c1cc(Cl)c(OCCN2CCN(C)CC2)c(Cl)c1O | -1.93% | 1.91% | 0.81% | -1.07% | 2.79%
6 | c1ccc2c(c1)[I+]c1ccccc1-2 [diphenyleneiodonium] | 0.63% | 1.31% | -0.64% | -1.09% | 0.37%
7 | CCC(C)n1ncn(-c2ccc(N3CCN(c4ccc(OCC5COC(Cn6cncn6)(c6ccc(Cl)cc6Cl)O5)cc4)CC3)cc2)c1=O (stereo not given) [itraconazole] | 2.52% | 7.17% | 2.54% | -1.78% | -7.27%
